Records with an inconclusive call do not appear. Active and inactive are the calls of the source. Calls follow the shape of the dose curve; as a rule, active = well fitted cell-killing curve with a large enough effect; inconclusive = small, poorly fitted or top-dose-only effect, or effect the other way; inactive = flat fitted curve, though single readings scatter.
Experiments:
Assay in all cases: Primary qHTS to identify gynecologic anti-cancer compounds using libraries of approved drugs and bioactive compounds (AID 1345084); also: nearly all actives have a fitted effect of over 55% in size
C33A = conditions: Gynecologic cancer cell panel viability, ATPlite luminescence, 48 h; series mostly up to 57.5 µM
Summary of the method: (§1)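 Measured: luminescence after ATPlite addition (15 min, RT). Exposure: 48 h, 37 C, 5% CO2.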

CAOV3 = conditions: Gynecologic cancer cell panel viability, ATPlite luminescence, 48 h; series mostly up to 57.5 µM
Summary of the method: as §1

CASKI = conditions: Gynecologic cancer cell panel viability, ATPlite luminescence, 48 h; series mostly up to 57.5 µM
Summary of the method: as §1

Es-2 = conditions: Gynecologic cancer cell panel viability, ATPlite luminescence, 48 h; series mostly up to 57.5 µM
Summary of the method: as §1

HeLa = conditions: Gynecologic cancer cell panel viability, ATPlite luminescence, 48 h; series mostly up to 57.5 µM
Summary of the method: as §1

Hek293T = conditions: Gynecologic cancer cell panel viability, ATPlite luminescence, 48 h, control line for the selectivity index; series mostly up to 57.5 µM
Summary of the method: as §1

JEG-3 = conditions: Gynecologic cancer cell panel viability, ATPlite luminescence, 48 h; series mostly up to 57.5 µM
Summary of the method: as §1

OV90 = conditions: Gynecologic cancer cell panel viability, ATPlite luminescence, 48 h; series mostly up to 57.5 µM
Summary of the method: as §1

PA-1 = conditions: Gynecologic cancer cell panel viability, ATPlite luminescence, 48 h; series mostly up to 57.5 µM
Summary of the method: as §1

SKOV3 = conditions: Gynecologic cancer cell panel viability, ATPlite luminescence, 48 h; series mostly up to 57.5 µM
Summary of the method: as §1

Tov-21-G = conditions: Gynecologic cancer cell panel viability, ATPlite luminescence, 48 h; series mostly up to 57.5 µM
Summary of the method: as §1

Tov112D = conditions: Gynecologic cancer cell panel viability, ATPlite luminescence, 48 h; series mostly up to 57.5 µM
Summary of the method: as §1

Measured: Potency

C/C1=C\[C@H]2OC(=O)[C@@H](C)[C@@H]2CC/C(C(=O)O)=C/CC1
inactive: all assays above

CCn1cc(NC(=S)Nc2cc(Cl)ccc2OC)c(C(N)=O)n1
inactive: all assays above

C=C[C@]1(C)C=C2CCC3C(C)(CCC[C@@]3(C)C(=O)O)C2CC1 (some centres undefined)
inactive: all assays above

COc1ccc(-n2[nH]c(=O)c3[nH]c4cc(Cl)ccc4c(=O)c3c2=O)c(C)c1
inactive: all assays above

O=C(CCCCN1CCOCC1)Nc1ccc(-c2cccnc2)cc1
inactive: all assays above

CC(=O)OC[C@@]12C(=O)C[C@@H](C)[C@]3(C[C@@H](c4ccoc4)O[C@H]3OC(C)=O)[C@H]1CCC[C@]21CO1
inactive: all assays above

C=C(C(=O)O)C1CCC2(C)CCC(O)C(=C)C2C1 (centres undefined)
inactive: all assays above

O=C(O)c1cc(-c2c(-c3ccccc3)nn3ccccc23)n[nH]c1=O
inactive: all assays above

CC1(c2nc3c(C(N)=O)cccc3[nH]2)CCCN1 (centres undefined)
inactive: all assays above

C=C1CC2C(C)(CCC(=O)O)C(C(C)(C)O)CCC2(C)C2C(=O)OC(C)(C(=O)OC)C(=O)C12C (centres undefined)
inactive: all assays above

CC(=O)O[C@@H]1[C@@H](O)[C@H](C)O[C@@H](O[C@H]2[C@@H]3C=CO[C@@H](O[C@@H]4O[C@H](CO)[C@@H](O)[C@H](O)[C@H]4O)[C@@H]3[C@@]3(CO)O[C@@H]23)[C@@H]1OC(=O)/C=C/c1ccccc1
inactive: all assays above

OC[C@H]1O[C@@H](OCCc2ccccc2)[C@H](O[C@@H]2OC[C@](O)(CO)[C@H]2O)[C@@H](O)[C@@H]1O
inactive: all assays above

C/C=C1\[C@H](OC2OC(COC3OC(CO)C(O)C(O)C3O)C(O)C(O)C2O)OC=C(C(=O)OC)[C@H]1CC(=O)OCCc1ccc(O)cc1 (some centres undefined)
inactive: all assays above

C/C=C(/COC(=O)/C(C)=C/C)C(=O)OC(CC)c1ccc(OC)c(OC)c1 (centres undefined)
inactive: all assays above

CC1=C(C(=O)O)/C(=C/CO[C@@H]2O[C@H](COC(=O)/C=C/c3ccc(O)cc3)[C@@H](O)[C@H](O)[C@H]2O)C(O)C1 (some centres undefined)
inactive: all assays above

C=C1CCC2C(C)(C)C(O)CCC2(C)C1CCC(C)CCO (centres undefined)
inactive: all assays above

CC(=O)O[C@@H]1c2c3c(cc(O)c2C(=O)O[C@@H]1C)O[C@@]1(C)[C@@H](O)C[C@H]2C(C)(C)C(=O)C=C[C@]2(C)[C@@H]1C3
inactive: all assays above

CC12CCC(C(OC3OC(COC4OCC(O)(CO)C4O)C(O)C(O)C3O)C1)C(C)(C)O2 (centres undefined)
inactive: all assays above

Cc1c2cc(c(C(=O)O)c1C)OC1OC(C(O)C(O)C1O)C(O)C(O)C1OC(O2)C(O)C(O)C1O (centres undefined)
inactive: all assays above

O=S(=O)(NC1CCC(c2cc(F)ccc2F)(S(=O)(=O)c2ccc(Cl)cc2)CC1)C(F)(F)F (centres undefined)
inactive: all assays above

C=C1C(O)C(O)C2(CC3C(C)=CCC4C(C)(CO)CCCC34C)OC2C1O (centres undefined)
inactive: all assays above

C=CC(C)(C)c1[nH]c2ccccc2c1C[C@@H]1NC(=O)[C@H](Cc2c[nH]c3ccccc23)NC1=O
inactive: all assays above

COC(=O)CCc1cc2ccoc2c(OC)c1O[C@@H]1O[C@H](CO)[C@@H](O)[C@H](O)[C@H]1O
inactive: all assays above

C=C1CCC2C(C)(COC(C)=O)CCCC2(C)C1CCC(C)CC(=O)O (centres undefined)
inactive: all assays above

COc1ccc(/C=C/C(=O)O[C@H]2[C@H](O[C@H]3[C@@H]4C=CO[C@@H](O[C@@H]5O[C@H](CO)[C@@H](O)[C@H](O)[C@H]5O)[C@@H]4[C@@]4(CO)O[C@@H]34)O[C@@H](C)[C@H](O)[C@H]2OC(C)=O)cc1
inactive: all assays above

COC(=O)C1=CO[C@@H](O[C@@H]2O[C@H](CO[C@@H]3O[C@H](COC(=O)/C=C/c4cc(OC)c(O)c(OC)c4)[C@@H](O)[C@H](O)[C@H]3O)[C@@H](O)[C@H](O)[C@H]2O)[C@@H]2C(CO)=CC[C@H]12
inactive: all assays above

C[C@@H]1C[C@@H]([C@@H](O)C(C)(C)O)O[C@H]2C[C@@]3(C)C(=C12)C[C@H](O)[C@H]1[C@@]2(C)CCC(=O)C(C)(C)C2CC[C@@]13C (some centres undefined)
inactive: all assays above

Cn1nnc(-c2ccc(-c3ccc(N4C[C@H](CO)OC4=O)cc3F)cn2)n1
inactive: all assays above

C/C1=C\CC[C@]2(C)O[C@@H]2[C@H](O)[C@H](C(C)C)[C@H](OC(=O)/C=C/c2ccccc2)C1
inactive: all assays above

C=C(C)C1CCC2(C(=O)O)CCC3(C(=O)O)C(CCC4C5(C)CCC(O)C(C)(C(=O)O)C5CCC43C)C12 (centres undefined)
inactive: all assays above

C=C(C)C1CCC(C)C12CC(O)C1(C)OC1C2OC(=O)C(N)CCC(=O)O (centres undefined)
inactive: all assays above

CCNC(=O)Nc1ncc(-c2cc(-c3c(C)cc(OC)cc3C)nc(-c3cnccn3)n2)s1
inactive: all assays above

Reference: PubChem BioAssay (NCATS)
